# In PMC4336329 (PLoS ONE, 2015):
# In all, about 310,000 compounds went through this assay and about 14,000 (4.5%) showed an effect of 50% or more. Effects have a minus sign here. This excerpt belongs to a sample that is enriched for strong results.
# Target: human ether-à-go-go-related gene (hERG) potassium channel (human, UniProt Q12809)
# Assay: primary screen, population patch clamp on CHO cells stably expressing hERG; higher = less effect of the substance
# 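Note: peak tail current of the secondary pulse compared with the same well before compound.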
# Sequence of human ether-à-go-go-related gene (hERG) potassium channel (Q12809 whole entry, looked up): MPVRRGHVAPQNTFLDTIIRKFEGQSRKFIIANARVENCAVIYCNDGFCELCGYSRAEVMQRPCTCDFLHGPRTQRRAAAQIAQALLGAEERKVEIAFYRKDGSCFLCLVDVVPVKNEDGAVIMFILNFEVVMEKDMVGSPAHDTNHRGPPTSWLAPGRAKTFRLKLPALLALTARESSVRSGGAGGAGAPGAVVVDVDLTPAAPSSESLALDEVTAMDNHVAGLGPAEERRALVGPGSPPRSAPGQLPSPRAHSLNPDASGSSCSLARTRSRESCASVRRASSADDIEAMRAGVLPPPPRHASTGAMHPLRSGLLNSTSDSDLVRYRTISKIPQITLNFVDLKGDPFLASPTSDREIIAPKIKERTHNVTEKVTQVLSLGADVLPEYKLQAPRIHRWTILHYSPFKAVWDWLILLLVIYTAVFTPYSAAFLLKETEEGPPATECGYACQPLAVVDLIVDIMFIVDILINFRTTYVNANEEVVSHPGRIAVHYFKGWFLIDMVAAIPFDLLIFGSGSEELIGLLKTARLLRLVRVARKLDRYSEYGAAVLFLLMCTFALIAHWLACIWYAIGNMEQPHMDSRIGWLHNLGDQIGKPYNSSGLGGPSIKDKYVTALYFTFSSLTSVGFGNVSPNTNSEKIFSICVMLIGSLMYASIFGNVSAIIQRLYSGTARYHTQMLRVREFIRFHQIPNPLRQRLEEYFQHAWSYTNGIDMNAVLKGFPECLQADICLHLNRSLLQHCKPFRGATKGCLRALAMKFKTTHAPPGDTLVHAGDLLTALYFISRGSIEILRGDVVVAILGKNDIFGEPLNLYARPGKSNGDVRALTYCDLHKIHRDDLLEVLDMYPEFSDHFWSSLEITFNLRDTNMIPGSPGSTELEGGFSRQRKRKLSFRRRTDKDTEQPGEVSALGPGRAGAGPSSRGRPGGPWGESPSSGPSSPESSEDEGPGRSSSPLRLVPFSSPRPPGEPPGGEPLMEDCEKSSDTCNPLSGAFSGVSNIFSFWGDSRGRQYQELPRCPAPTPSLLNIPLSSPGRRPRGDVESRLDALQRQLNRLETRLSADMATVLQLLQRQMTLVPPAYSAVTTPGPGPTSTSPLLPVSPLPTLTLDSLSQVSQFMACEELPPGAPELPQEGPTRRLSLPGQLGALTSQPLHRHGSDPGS
row,Compound,"hERG current change (%, negative = inhibition) at 10uM"
1,Cc1ccc(C(=O)NCC(=O)OCC(=O)c2ccc3c(c2)NC(=O)CO3)cc1C,-5.7%
2,CCOc1ccc(S(=O)(=O)N2CCOCC2)cc1NS(=O)(=O)c1ccc(OC)c([N+](=O)[O-])c1,-41.7%
3,CCOn1c(=O)c(=O)n(OC)c2ccccc21,-6.73%
4,CN1CCN(C(=O)c2ccccc2NC(=O)c2ccc(C(C)(C)C)cc2)CC1,-9.21%
5,O=C(C1=C[C@@H](c2ccc(Br)cc2)C[C@@H](OCc2ccc(CO)cc2)O1)N1CCN(Cc2ccc3c(c2)OCO3)CC1,-9.55%
6,CCC1CCCCN1CC(=O)Nc1cc(C)nn1-c1nc(C)cc(C)n1 (centres unmarked),-58.8%
7,CCOc1ccc(C(=O)N2CCCN(C(=O)c3ccc(OCC)cc3)CC2)cc1,-71.8%
8,O=C(N/N=C/c1cccnc1)c1ccc(CN2c3cccc4cccc(c34)S2(=O)=O)cc1,5.22%
9,COc1ccc(CCNc2nc(C)cc(C)n2)cc1OC.Cl,17.4%
10,CCCCc1nnc(NC(=O)C2CCN(c3ncnc4sc(C)c(C)c34)CC2)s1,16.6%
11,COc1cc(NC(=O)CCc2nnc3ccc(N4CCCC4)nn23)cc(OC)c1OC,6.49%
12,CC1CCCC(C)N1c1ccc(S(=O)(=O)N2CCOCC2)cc1Cl (centres unmarked),11.5%
13,O=C(CO/N=C/c1c(Cl)cccc1Cl)NNC(=O)c1ccc(Cl)cc1,8.46%
14,O=C(/C=C/c1ccc([N+](=O)[O-])cc1)c1cccs1,-23.4%
15,Cc1cccc(NC(=O)C2CCN(C(=O)NC3CCCCC3)CC2)c1,7.39%
16,COc1ccccc1N1CCN(CC(O)COc2c(OC)cccc2OC)CC1.Cl (centres unmarked),-48.4%
17,COc1cc(C(=O)Nc2ccc(-c3nnc(-c4ccco4)o3)cc2)cc(OC)c1OC,-3.23%
18,CCN(CC)CCN(C(=O)C1=COCCO1)c1nc2cc(C)cc(C)c2s1.Cl,-69%
19,CCOC(=O)C1C(=O)NC(SCC(=O)Nc2nccs2)=C(C#N)C1c1ccccc1OCC (centres unmarked),13.7%

row,Compound,"hERG current change (%, negative = inhibition) at 10uM"
1,COc1cccc(CNC(=O)COC(=O)c2cc([N+](=O)[O-])ccc2N2CCCC2)c1,-56.9%
2,Cc1ccccc1C(=O)N1CCN(c2ccc(NC(=O)c3ccco3)cc2Cl)CC1,-43.2%
3,CC1(C)CC(=O)C(N=Nc2ccc(F)cc2)=C(O)C1,-4.21%
4,COc1cccc(NC(=O)CN2CCc3ccccc3C2)c1,10.3%
5,COc1ccccc1-c1ccc(=O)n(CC(=O)NC(C)(C)C)n1,14%
6,CCOc1ccc(S(=O)(=O)NCCC(=O)N2CCN(c3ncccn3)CC2)cc1,-8.57%
7,COc1ccccc1N1CCN(CC(O)COc2cccc3ccccc23)CC1.Cl.O (centres unmarked),-61%
8,Clc1ccc(-c2cnc3n2CCC3)cc1,-23.1%
9,COc1cccc(S(=O)(=O)Nc2ccc(C(=O)NCc3ccco3)cc2)c1,3.01%
10,N#CC(C#N)=Cc1c[nH]c(=O)c(C#N)c1Nc1ccccc1,16.1%
11,CC1CCCCC1N1CCN(C(=O)c2cccc(F)c2)CC1.O=C(O)C(=O)O (centres unmarked),-17.5%
12,O=C(Nc1ccc2c(c1)OCO2)C1Cc2ccccc2CN1S(=O)(=O)c1cccs1 (centres unmarked),4.05%
13,CCN1CCCC1CNC(=O)C(=O)NC1CC1 (centres unmarked),10.3%
14,CN(Cc1ccccc1)C(=O)c1ccc2c(c1)OCCO2,5.55%
15,Cc1ccc(NC(=O)/C(=C\c2ccccc2)NC(=O)/C=C/c2ccccc2)cc1,-12.9%
16,CC1(C)CC(N2CCN(c3ccccc3)CC2)=CC(=[N+]2CCCC2)C1.[I-],-15.3%
17,CCc1cc(C(c2ccccc2OC)N2CCOCC2)c(NC(=O)c2ccccc2)s1 (centres unmarked),21.3%
18,O=C(CN1CCN(Cc2ccccc2)CC1)Nc1ccccc1-c1ccccc1,-89.8%
19,COc1cc(/C=C/CN2CCN(Cc3ccc(C)o3)C(CCO)C2)ccc1O (centres unmarked),-6.62%

row,Compound,"hERG current change (%, negative = inhibition) at 10uM"
1,C/C(=N/NC(=O)CN1CCN(Cc2ccccc2Cl)CC1)c1ccncc1,-65.4%
2,O=C(Nc1ccc(Cl)cc1)N1CCCN(Cc2ccccc2F)C1,-26.3%
3,OC1COC(OCC2OC(OCc3ccccc3)C(O)C(O)C2O)C(O)C1O (centres unmarked),-11.1%
4,CCOC(=O)CNC(=O)N(CCOC)CC1CCCN(C2Cc3ccccc3C2)C1 (centres unmarked),-28.5%
5,COc1ccc(-n2cnc3cc(C(=O)NC4CCCC4)ccc32)cc1,-67.9%
6,Cc1c(C(=O)NCCN2CCOCC2)sc2nc(-c3ccc(F)cc3)cn12,-23.6%
7,Cc1cc(C)nc(/N=C(\N)Nc2ccc(S(=O)(=O)Nc3nc(C)cc(C)n3)cc2)n1.Cl,38%
8,Cc1cccc(COc2ncnc3nc[nH]c23)c1,-6.73%
9,O=C(NCC1CCCO1)c1ccc(CSCc2cccc(F)c2)o1 (centres unmarked),-7.59%
10,CCCCn1c(NC(=O)c2ccc(Br)o2)c(S(=O)(=O)c2ccccc2)c2nc3ccccc3nc21,-0.885%
11,CN1CCN(C(=O)c2c(O)c3cccc4c3n(c2=O)CCC4)CC1.Cl,6.48%
12,Cc1ccc(S(=O)(=O)N2CCN(C(=O)c3c(-c4ccccc4)noc3C)CC2)cc1,-4.97%
13,COc1ccc(C(=O)NC2CC2)cc1OC1CCN(Cc2cnn(C)c2)CC1,-32.7%
14,O=C(CN1C(=O)c2ccccc2C1=O)N1CCN(c2nnc(-c3ccccc3)c3ccccc23)CC1,5.5%
15,NC(=O)c1ccccc1OCC(=O)Nc1ccc2c(c1)CCC2,5.27%
16,O=C(c1cc(F)ccc1F)N1CCC(N2CCC(C(=O)N3CCCC3)CC2)CC1,6.92%
17,COCCOC(=O)c1c(N)n(Cc2ccccc2)c2nc3ccccc3nc12,-36.5%
18,COc1ccc(NC(=O)CN2CCCN(S(=O)(=O)c3ccc(F)cc3)CC2)cc1,-36.5%
